SMILES strings stand for the structures. Compounds without any hit were thinned out: in the full panel of roughly 83,000, 20% have a hit.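 Method: cells in 96-well plates; compound added at one concentration; 48 h incubation; percent growth measured; values under 10 scored active.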 A number with no mark means an inactive call. Active and inactive are the calls of the source.

The values below come from PubChem BioAssay (NCI).

Among the test systems are NCI-H23 lung; NCI-H226 lung; NCI-H322M lung; HOP-62 NSCLC; NCI-H460 lung; HOP-92 NSCLC; NCI-H522 lung; A549/ATCC NSCLC; 786-0 renal; COLO 205 colon.
What all share (experiment): NCI-60 one-dose screen, 48 h (100 = growth as untreated, 0 = no growth, -100 = all killed)
Holding throughout (settings): 10 µM unless noted

`CCNC(=O)C1CCCN1C(=O)C(CCCN=C(N)N)NC(=O)C(CC(C)C)NC(=O)C(CC(C)C)NC(=O)C(Cc1ccc(O)cc1)NC(=O)C(CO)NC(=O)C(Cc1c[nH]c2ccccc12)NC(=O)C(Cc1cnc[nH]1)NC(=O)C1CCC(=O)N1` (stereo not given): the growth in the experiment on NCI-H23 lung is 87.8%; in the experiment with NCI-H226 lung, 111%; with NCI-H322M lung, 119%; in the experiment on HOP-62 NSCLC, 96.8%; in the experiment on NCI-H460 lung, 107%; with HOP-92 NSCLC, 92%. Also, the growth is 74.1% in the experiment on NCI-H522 lung, 81.6% in the experiment with A549/ATCC NSCLC, 104% in the experiment with 786-0 renal and 94.9% with COLO 205 colon.
Regarding `Nc1nc(Cl)c2c(ncn2Cc2ccc(CCl)cc2)n1`, the growth in the experiment with NCI-H23 lung was 94%; with NCI-H226 lung, 94.5%; in the experiment with NCI-H322M lung it was 94.9%; in the experiment with HOP-62 NSCLC it was 120%; in the experiment with NCI-H460 lung, 93.8%; with HOP-92 NSCLC, 54.9%. Besides, the growth in the experiment on NCI-H522 lung was 76.1%; with A549/ATCC NSCLC, 83.4%; in the experiment on 786-0 renal it was 103%; in the experiment on COLO 205 colon it was 106%.
On to `CCn1cc(C(=O)O)c(=O)c2cc(F)c(N3CCN(S(=O)(=O)c4ccc(OC)c(OC)c4)CC3)cc21`, for which the growth is 99.6% in the experiment on NCI-H23 lung; 95.9% in the experiment on NCI-H226 lung; 102% in the experiment on NCI-H322M lung; 100% in the experiment with HOP-62 NSCLC; 108% in the experiment with NCI-H460 lung; 91.5% in the experiment on HOP-92 NSCLC. Further, the growth in the experiment on NCI-H522 lung was 90.6%; in the experiment with A549/ATCC NSCLC it was 105%; in the experiment on 786-0 renal, 99.5%; in the experiment with COLO 205 colon, 99.3%.
On to `Cn1c(-c2nonc2NC(=O)c2ccc(F)cc2)nc2ccccc21`, for which the growth is 108% in the experiment on NCI-H23 lung; 96% with NCI-H226 lung; 102% in the experiment on NCI-H322M lung; 120% in the experiment with HOP-62 NSCLC; 101% with NCI-H460 lung; 104% with HOP-92 NSCLC. The growth with NCI-H522 lung was 95.2%; in the experiment with A549/ATCC NSCLC, 98.1%; in the experiment on 786-0 renal it was 98.6%; in the experiment on COLO 205 colon it was 117%.
In the case of `COc1ccc(-c2nnc(COc3ccc(NS(=O)(=O)c4ccc(OC)cc4)cc3F)o2)cc1`, the growth is 56.6% in the experiment on NCI-H23 lung; 57.9% with NCI-H226 lung; 83.6% with NCI-H322M lung; 93.9% in the experiment with HOP-62 NSCLC; 77.8% in the experiment with NCI-H460 lung; 70.9% in the experiment with HOP-92 NSCLC. The growth was 49.2% with NCI-H522 lung, 62.8% in the experiment on A549/ATCC NSCLC, 74.8% in the experiment with 786-0 renal and 70.6% with COLO 205 colon.
Consider `CCN1C(=O)N(CC)C2Nn3c(s/c(=C4\C(=O)N(C5CCCC5)c5ccccc54)c3=O)=NC21` (stereo not given), for which the growth in the experiment on NCI-H23 lung is 53.9%; with NCI-H226 lung, 91.8%; in the experiment with NCI-H322M lung, 94.8%; with HOP-62 NSCLC, 50%; in the experiment on NCI-H460 lung, 43.9%; with HOP-92 NSCLC it was 67.4%. The growth was 28% in the experiment on NCI-H522 lung, 54.4% in the experiment with A549/ATCC NSCLC, 63.6% in the experiment on 786-0 renal and 26.2% in the experiment on COLO 205 colon.
Consider `COC1=CC(c2ccc[nH]2)=N/C1=C\c1[nH]c(C)c(CCCn2cc(CCCCCCCCC[C@@H]3Cc4cc(O)ccc4C4CC[C@]5(C)[C@@H](O)CC[C@H]5C43)nn2)c1C` (stereo not given in full), for which the growth in the experiment on NCI-H23 lung was 49.9%; in the experiment on NCI-H226 lung it was 68.2%; with NCI-H322M lung, 44.6%; in the experiment with HOP-62 NSCLC it was 60.3%; in the experiment with NCI-H460 lung, 37.3%; in the experiment with HOP-92 NSCLC, 25.8%. Further, the growth in the experiment with NCI-H522 lung is 24.5%; in the experiment on A549/ATCC NSCLC, 48.3%; with 786-0 renal it was 63.9%; in the experiment on COLO 205 colon it was 35.8%.
As to `CCCCCc1c(C)[nH]c(/C=c2\[nH]/c(=C3/C=c4ccccc4=N3)cc2OC)c1C`, the growth in the experiment with NCI-H23 lung was -42.1% (active); with NCI-H226 lung, -16.4% (active); in the experiment with NCI-H322M lung it was -8.17% (active); in the experiment with HOP-62 NSCLC, -56.7% (active); with NCI-H460 lung, 2.12% (active); with HOP-92 NSCLC it was -56.8% (active). The growth in the experiment on NCI-H522 lung was -45.8% (active); with A549/ATCC NSCLC it was -21.8% (active); with 786-0 renal it was -68.3% (active); in the experiment with COLO 205 colon, -76.5% (active).
In the case of `Cc1cccc(NC(=O)c2sc3nc4c(cc3c2N)CCCC4)c1`, the growth was 65% in the experiment on NCI-H23 lung; 64.8% in the experiment on NCI-H226 lung; 37.2% with NCI-H322M lung; 37.8% in the experiment with HOP-62 NSCLC; 27.6% in the experiment on NCI-H460 lung; 56.5% with HOP-92 NSCLC. Further, the growth in the experiment on NCI-H522 lung was 24.5%; with A549/ATCC NSCLC, 31.5%; in the experiment with 786-0 renal, 59.8%; with COLO 205 colon, 26.9%.
On to `CC/C=C\C[C@H](O)C/C=C1/C(=O)C(Cl)=C[C@@H]1C/C=C\CCCC(=O)OC`, for which the growth in the experiment on NCI-H23 lung was -43.8% (active); with NCI-H226 lung it was -10.9% (active); with NCI-H322M lung, 31.8%; in the experiment on HOP-62 NSCLC, -27.1% (active); in the experiment on NCI-H460 lung, -31.6% (active); in the experiment on HOP-92 NSCLC it was -31.3% (active). The growth in the experiment on NCI-H522 lung was -67.1% (active); with A549/ATCC NSCLC, 4.38% (active); in the experiment on 786-0 renal, -40.8% (active); with COLO 205 colon, -61.6% (active).
For `COc1ccc(/C=C\c2cc(OC)c(OC)c(OC)c2)c(NS(=O)(=O)c2ccc(C(C)(C)C)cc2)c1O`, the growth with NCI-H23 lung is 23.5%; in the experiment with NCI-H226 lung, 44.9%; in the experiment with NCI-H322M lung it was 64%; in the experiment on HOP-62 NSCLC, 81.9%; with NCI-H460 lung, 8.21% (active); in the experiment with HOP-92 NSCLC it was 10.8%. In addition, the growth is -7.56% (active) in the experiment on NCI-H522 lung, 27.4% with A549/ATCC NSCLC, 24.4% in the experiment with 786-0 renal and 1.63% (active) in the experiment on COLO 205 colon.
As to `CCN1C(=O)N[C@H]2[C@@H]3NC(=O)c4ccc(Cl)n4[C@@H]3C[C@]21O`, the growth was 6.06% (active) with NCI-H23 lung; 5.43% (active) with NCI-H226 lung; 11.7% with NCI-H322M lung; -4.56% (active) with HOP-62 NSCLC; 2.06% (active) with NCI-H460 lung; 3.95% (active) in the experiment with HOP-92 NSCLC. Moreover, the growth in the experiment on NCI-H522 lung was -26.9% (active); in the experiment with A549/ATCC NSCLC it was 9.08% (active); in the experiment on 786-0 renal, -4.85% (active); with COLO 205 colon, -29.5% (active).
Regarding `CCNCc1ccncc1`, the growth was 105% in the experiment with NCI-H23 lung; 103% in the experiment on NCI-H226 lung; 104% with NCI-H322M lung; 104% in the experiment with HOP-62 NSCLC; 102% with NCI-H460 lung; 107% in the experiment on HOP-92 NSCLC. In addition, the growth with NCI-H522 lung is 91%; with A549/ATCC NSCLC, 99.4%; in the experiment on 786-0 renal, 97.7%; in the experiment on COLO 205 colon, 106%.
